Screen size: about 5,500 compounds; about 2,000 (36%) were called active. Another 18% or so got no clear call; they are omitted. No stated cut-off is given here; in the data, active means normalized growth mostly below about 0.91 (no sharp cut-off); inconclusive means no clear call, values can overlap the other calls; inactive means mostly above about 0.92. This is one part of the list.
Experiment: chemical genetic growth profiling, strain panel (AID 1159580);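 further: tested at 20 µM; growth read once vehicle control cultures reached saturation at 30 °C; 1 = growth at the plate median or of vehicle wells; lower values mean less growth of the strain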
Conditions: growth OD

Measured: normalized growth

COc1cc(O)ccc1C(C)=O
inactive: S. cerevisiae deletion strains, locus YJR043C, strain POL32, hits give low values 0.977 | S. cerevisiae deletion strains, locus YJR066W, strain TOR1, hits give low values 0.957 | S. cerevisiae deletion strains, locus YJR075W, strain HOC1, hits give low values 0.966 | S. cerevisiae deletion strains, locus YKL009W, strain mrt4, hits give low values 0.999 | S. cerevisiae deletion strains, locus YKL068W, hits give low values 0.974 | S. cerevisiae deletion strains, locus YKL085W, strain MDH1 (second series), hits give low values 0.986 | S. cerevisiae deletion strains, locus YKL085W, strain MDH1, hits give low values 0.986 | S. cerevisiae deletion strains, locus YKL160W, strain elf1, hits give low values 1.02 | S. cerevisiae deletion strains, locus YKL190W, strain CNB1, hits give low values 0.995 | S. cerevisiae deletion strains, locus YKR001C, strain vps1, hits give low values 0.975 | S. cerevisiae deletion strains, locus YKR026C, strain gcn3, hits give low values 1.03 | S. cerevisiae deletion strains, locus YKR091W, strain srl3, hits give low values 1.02 | S. cerevisiae deletion strains, locus YLL001W, strain dnm1, hits give low values 1.03 | S. cerevisiae deletion strains, locus YLL026W, hits give low values 1.01 | S. cerevisiae deletion strains, locus YLL041C, strain sdh2, hits give low values 1.01 | S. cerevisiae deletion strains, locus YLR027C, strain aat2, hits give low values 1.01 | S. cerevisiae deletion strains, locus YLR039C, strain RIC1, hits give low values 0.977 | S. cerevisiae deletion strains, locus YLR058C, strain SHM2, hits give low values 0.954 | S. cerevisiae deletion strains, locus YLR102C, strain apc9, hits give low values 0.98 | S. cerevisiae deletion strains, locus YLR113W, strain HOG1, hits give low values 1.01 | S. cerevisiae deletion strains, locus YLR221C, strain rsa3, hits give low values 1.03 | S. cerevisiae deletion strains, locus YLR258W, strain gsy2, hits give low values 1.02 | S. cerevisiae deletion strains, locus YLR262C, strain YPT6 (second series), hits give low values 1.03 | S. cerevisiae deletion strains, locus YLR262C, strain YPT6, hits give low values 0.899 | S. cerevisiae deletion strains, locus YLR268W, strain sec22, hits give low values 1.04 | S. cerevisiae deletion strains, locus YLR320W, strain mms22, hits give low values 1.03 | S. cerevisiae deletion strains, locus YLR330W, strain CHS5, hits give low values 0.991 | S. cerevisiae deletion strains, locus YLR342W, strain FKS1 (second series), hits give low values 1.07 | S. cerevisiae deletion strains, locus YLR342W, strain FKS1, hits give low values 1.03 | S. cerevisiae deletion strains, locus YLR357W, strain rsc2, hits give low values 1.01 | S. cerevisiae deletion strains, locus YLR370C, strain arc18, hits give low values 1.02 | S. cerevisiae deletion strains, locus YLR371W, strain rom2, hits give low values 0.973 | S. cerevisiae deletion strains, locus YLR384C, strain iki3, hits give low values 1.05 | S. cerevisiae deletion strains, locus YLR418C, strain cdc73, hits give low values 0.973 | S. cerevisiae deletion strains, locus YML016C, strain PPZ1, hits give low values 0.989 | S. cerevisiae deletion strains, locus YML032C, strain rad52, hits give low values 0.951 | S. cerevisiae deletion strains, locus YML120C, strain ndi1, hits give low values 1.02 | S. cerevisiae deletion strains, locus YML124C, strain tub3, hits give low values 0.997 | S. cerevisiae deletion strains, locus YMR058W, strain fet3, hits give low values 1.03 | S. cerevisiae deletion strains, locus YMR078C, strain ctf18, hits give low values 0.99 | S. cerevisiae deletion strains, locus YMR125W, strain sto1, hits give low values 1.03 | S. cerevisiae deletion strains, locus YMR129W, hits give low values 1.02 | S. cerevisiae deletion strains, locus YMR205C, strain PFK2, hits give low values 1.04 | S. cerevisiae deletion strains, locus YMR223W, strain ubp8, hits give low values 0.979 | S. cerevisiae deletion strains, locus YMR231W, strain pep5, hits give low values 1.01 | S. cerevisiae deletion strains, locus YMR263W, strain SAP30, hits give low values 0.985 | S. cerevisiae deletion strains, locus YMR307W, strain GAS1, hits give low values 0.997 | S. cerevisiae deletion strains, locus YNL067W, strain RPL9B, hits give low values 0.981 | S. cerevisiae deletion strains, locus YNL071W, strain lat1, hits give low values 1.02 | S. cerevisiae deletion strains, locus YNL153C, strain GIM3, hits give low values 0.961 | S. cerevisiae deletion strains, locus YNL183C, strain NPR1, hits give low values 0.968 | S. cerevisiae deletion strains, locus YNL209W, strain ssb2, hits give low values 1.02 | S. cerevisiae deletion strains, locus YNL233W, strain BNI4, hits give low values 0.975 | S. cerevisiae deletion strains, locus YNL248C, strain rpa49, hits give low values 1.02 | S. cerevisiae deletion strains, locus YNL250W, strain rad50, hits give low values 0.974 | S. cerevisiae deletion strains, locus YNL271C, strain bni1, hits give low values 0.988 | S. cerevisiae deletion strains, locus YNL298W, strain CLA4, hits give low values 0.981 | S. cerevisiae deletion strains, locus YNL307C, strain MCK1, hits give low values 0.992 | S. cerevisiae deletion strains, locus YNL322C, strain KRE1 (second series), hits give low values 1.02 | S. cerevisiae deletion strains, locus YNR049C, strain mso1, hits give low values 1.02 | S. cerevisiae deletion strains, locus YNR052C, strain pop2, hits give low values 0.983 | S. cerevisiae deletion strains, locus YOL012C, strain htz1 1.92 | S. cerevisiae deletion strains, locus YOL147C, strain pex11, hits give low values 1 | S. cerevisiae deletion strains, locus YOR001W, strain rrp6, hits give low values 1.01 | S. cerevisiae deletion strains, locus YOR061W, strain CKA2, hits give low values 0.96 | S. cerevisiae deletion strains, locus YOR069W, strain VPS5, hits give low values 0.999 | S. cerevisiae deletion strains, locus YOR070C, strain gyp1, hits give low values 1.02 | S. cerevisiae deletion strains, locus YOR080W, strain dia2, hits give low values 1.02 | S. cerevisiae deletion strains, locus YOR083W, strain WHI5, hits give low values 1.03 | S. cerevisiae deletion strains, locus YOR106W, strain vam3, hits give low values 1.02 | S. cerevisiae deletion strains, locus YOR136W, strain idh2, hits give low values 0.995 | S. cerevisiae deletion strains, locus YOR144C, strain elg1, hits give low values 0.986 | S. cerevisiae deletion strains, locus YOR184W, strain ser1, hits give low values 0.971 | S. cerevisiae deletion strains, locus YOR231W, strain MKK1, hits give low values 1.02 | S. cerevisiae deletion strains, locus YOR265W, strain rbl2, hits give low values 1.02 | S. cerevisiae deletion strains, locus YOR270C, strain vph1, hits give low values 1.04 | S. cerevisiae deletion strains, locus YOR290C, strain snf2, hits give low values 1.01 | S. cerevisiae deletion strains, locus YOR316C, strain cot1, hits give low values 0.98 | S. cerevisiae deletion strains, locus YPL051W, strain arl3, hits give low values 1.02 | S. cerevisiae deletion strains, locus YPL055C, strain LGE1, hits give low values 0.957 | S. cerevisiae deletion strains, locus YPL078C, strain atp4, hits give low values 1.02 | S. cerevisiae deletion strains, locus YPL106C, strain sse1, hits give low values 1.01 | S. cerevisiae deletion strains, locus YPL240C, strain hsp82, hits give low values 1.01 | S. cerevisiae deletion strains, locus YPL256C, strain CLN2, hits give low values 1.04 | S. cerevisiae deletion strains, locus YPR119W, strain clb2, hits give low values 0.984 | S. cerevisiae deletion strains, locus YPR141C, strain kar3, hits give low values 0.976 | S. cerevisiae deletion strains, locus YPR163C, strain tif3, hits give low values 0.978 | S. cerevisiae deletion strains, locus YPR167C, strain met16, hits give low values 0.983 | S. cerevisiae deletion strains, strain wtn01, hits give low values 1.02 | S. cerevisiae strains, strain wild type, hits give low values 0.997
